Test results: PubChem BioAssay AID1159580 (chemical genetic matrix, 2015)
Screen size: about 5,500 compounds; about 2,000 (36%) were called active. Another 18% or so got no clear call; they are omitted. No stated cut-off is given here; in the data, active means normalized growth mostly below about 0.91 (no sharp cut-off); inconclusive means no clear call, values can overlap the other calls; inactive means mostly above about 0.92. Some of the results follow.

Assay: chemical genetic growth profiling, strain panel (AID 1159580);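 further: tested at 20 µM; growth read once vehicle control cultures reached saturation at 30 °C; 1 = growth at the plate median or of vehicle wells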
Conditions: S. cerevisiae deletion strains, growth OD
[1] = locus YAL040C, strain CLN3, stronger effect = lower value
[2] = locus YCL061C, strain MRC1 (second series), stronger effect = lower value
[3] = locus YDR363W, strain ESC2, stronger effect = lower value
[4] = locus YER002W, strain NOP16, stronger effect = lower value
[5] = locus YGR229C, strain SMI1, stronger effect = lower value
[6] = locus YMR307W, strain GAS1, stronger effect = lower value
[7] = locus YNL175C, strain NOP13, stronger effect = lower value
[8] = locus YNL197C, strain WHI3, stronger effect = lower value
[9] = locus YNL224C, strain SQS1, stronger effect = lower value
[10] = locus YOR083W, strain WHI5 (second series), stronger effect = lower value

Measured: normalized growth

CN[C@H](CC(C)C)C(=O)N[C@H]1C(=O)N[C@@H](CC(N)=O)C(=O)N[C@H]2C(=O)N[C@H]3C(=O)N[C@H](C(=O)N[C@H](C(=O)O)c4cc(O)cc(O)c4-c4cc3ccc4O)[C@H](O)c3ccc(c(Cl)c3)Oc3cc2cc(c3O[C@@H]2O[C@H](CO)[C@@H](O)[C@H](O)[C@H]2O[C@H]2C[C@](C)(N)[C@H](O)[C@H](C)O2)Oc2ccc(cc2Cl)[C@H]1O
inactive: [1] 0.985 | [2] 1.01 | [3] 1.01 | [4] 1.01 | [5] 1.03 | locus YMR263W, strain SAP30, stronger effect = lower value 0.997 | [6] 1 | locus YNL153C, strain GIM3, stronger effect = lower value 0.984 | [7] 1.01 | [8] 1.03 | [9] 0.991 | [10] 0.985

CCCN(CCC)CCc1cccc2c1CC(=O)N2
inactive: locus YAL021C, strain ccr4, stronger effect = lower value 0.978 | locus YAL026C, strain drs2, stronger effect = lower value 0.979 | locus YAL030W, strain snc1, stronger effect = lower value 0.981 | [1] 1.03 | locus YBL061C, strain skt5, stronger effect = lower value 0.963 | locus YBR009C, strain hhf1, stronger effect = lower value 0.984 | locus YBR023C, strain chs3, stronger effect = lower value 0.962 | locus YBR171W, strain sec66, stronger effect = lower value 0.96 | locus YBR231C, strain swc5, stronger effect = lower value 0.99 | locus YBR279W, strain paf1, stronger effect = lower value 0.977 | locus YCL011C, strain gbp2, stronger effect = lower value 0.981 | locus YCL016C, strain dcc1, stronger effect = lower value 0.964 | [2] 0.997 | locus YCL061C, strain MRC1, stronger effect = lower value 0.965 | locus YCL069W, strain vba3, stronger effect = lower value 0.966 | locus YCR088W, strain abp1, stronger effect = lower value 0.969 | locus YDL005C, strain med2, stronger effect = lower value 0.977 | locus YDL040C, strain nat1, stronger effect = lower value 0.977 | locus YDR001C, strain nth1, stronger effect = lower value 0.968 | locus YDR069C, strain doa4, stronger effect = lower value 0.983 | locus YDR137W, strain rgp1, stronger effect = lower value 0.951 | locus YDR159W, strain sac3, stronger effect = lower value 0.966 | locus YDR195W, strain ref2 0.949 | locus YDR297W, strain sur2, stronger effect = lower value 0.978 | locus YDR334W, strain swr1, stronger effect = lower value 0.954 | locus YDR335W, strain msn5, stronger effect = lower value 0.969 | [3] 1.03 | locus YDR392W, strain spt3, stronger effect = lower value 0.96 | locus YEL003W, strain gim4, stronger effect = lower value 0.973 | locus YEL037C, strain rad23, stronger effect = lower value 0.971 | locus YEL061C, strain CIN8 (second series), stronger effect = lower value 0.981 | [4] 1.02 | locus YER015W, strain faa2, stronger effect = lower value 0.987 | locus YER016W, strain bim1, stronger effect = lower value 0.975 | locus YER111C, strain swi4, stronger effect = lower value 0.955 | locus YER155C, strain BEM2 (second series), stronger effect = lower value 0.959 | locus YFR010W, strain ubp6, stronger effect = lower value 0.967 | locus YGL167C, strain pmr1, stronger effect = lower value 0.963 | locus YGL173C, strain kem1, stronger effect = lower value 0.969 | locus YGL227W, strain vid30, stronger effect = lower value 0.972 | locus YGL240W, strain doc1, stronger effect = lower value 0.991 | locus YGL253W, strain hxk2, stronger effect = lower value 0.993 | locus YGR078C, strain PAC10, stronger effect = lower value 0.988 | [5] 1.04 | locus YHR013C, strain ard1, stronger effect = lower value 0.94 | locus YHR027C, strain rpn1, stronger effect = lower value 0.959 | locus YHR030C, strain SLT2, stronger effect = lower value 0.947 | locus YHR079C, strain IRE1, stronger effect = lower value 0.941 | locus YHR142W, strain chs7, stronger effect = lower value 0.952 | locus YJL092W, strain hpr5, stronger effect = lower value 0.966 | locus YJL095W, strain BCK1 (second series), stronger effect = lower value 0.972 | locus YJL095W, strain BCK1, stronger effect = lower value 1.01 | locus YJL115W, strain asf1, stronger effect = lower value 0.958 | locus YJL129C, strain trk1, stronger effect = lower value 0.973 | locus YJL154C, strain vps35, stronger effect = lower value 0.974 | locus YJL164C, strain tpk1, stronger effect = lower value 0.981 | locus YJL166W, strain qcr8, stronger effect = lower value 0.988 | locus YJL187C, strain SWE1, stronger effect = lower value 0.976 | locus YJR066W, strain TOR1, stronger effect = lower value 0.94 | locus YJR075W, strain HOC1, stronger effect = lower value 1.01 | locus YKL160W, strain elf1, stronger effect = lower value 0.978 | locus YKR026C, strain gcn3, stronger effect = lower value 0.968 | locus YKR091W, strain srl3, stronger effect = lower value 0.983 | locus YLL001W, strain dnm1, stronger effect = lower value 0.977 | locus YLL026W, stronger effect = lower value 0.981 | locus YLL041C, strain sdh2, stronger effect = lower value 0.974 | locus YLR027C, strain aat2, stronger effect = lower value 0.972 | locus YLR113W, strain HOG1, stronger effect = lower value 1.03 | locus YLR221C, strain rsa3, stronger effect = lower value 0.975 | locus YLR258W, strain gsy2, stronger effect = lower value 0.979 | locus YLR262C, strain YPT6 (second series), stronger effect = lower value 0.976 | locus YLR320W, strain mms22, stronger effect = lower value 0.969 | locus YLR342W, strain FKS1, stronger effect = lower value 0.981 | locus YLR357W, strain rsc2, stronger effect = lower value 0.961 | locus YLR370C, strain arc18, stronger effect = lower value 0.96 | locus YLR384C, strain iki3, stronger effect = lower value 0.969 | locus YML120C, strain ndi1, stronger effect = lower value 0.972 | locus YMR058W, strain fet3, stronger effect = lower value 0.977 | locus YMR125W, strain sto1, stronger effect = lower value 0.967 | locus YMR129W, stronger effect = lower value 0.969 | locus YMR205C, strain PFK2, stronger effect = lower value 0.965 | locus YMR231W, strain pep5, stronger effect = lower value 0.975 | [6] 0.95 | locus YNL071W, strain lat1, stronger effect = lower value 0.984 | locus YNL128W, strain TEP1, stronger effect = lower value 0.989 | [7] 1.01 | locus YNL183C, strain NPR1, stronger effect = lower value 0.966 | [8] 0.999 | locus YNL209W, strain ssb2, stronger effect = lower value 0.97 | [9] 0.988 | locus YNL248C, strain rpa49, stronger effect = lower value 0.955 | locus YNL322C, strain KRE1 (second series), stronger effect = lower value 0.985 | locus YNL322C, strain KRE1, stronger effect = lower value 1.01 | locus YNR049C, strain mso1, stronger effect = lower value 0.966 | locus YOR001W, strain rrp6, stronger effect = lower value 0.972 | locus YOR070C, strain gyp1, stronger effect = lower value 0.974 | locus YOR080W, strain dia2, stronger effect = lower value 0.957 | [10] 1 | locus YOR083W, strain WHI5, stronger effect = lower value 0.975 | locus YOR106W, strain vam3, stronger effect = lower value 0.977 | locus YOR231W, strain MKK1, stronger effect = lower value 0.978 | locus YOR265W, strain rbl2, stronger effect = lower value 0.972 | locus YOR270C, strain vph1, stronger effect = lower value 0.944 | locus YOR290C, strain snf2, stronger effect = lower value 0.953 | locus YPL051W, strain arl3, stronger effect = lower value 0.975 | locus YPL078C, strain atp4, stronger effect = lower value 0.969 | locus YPL106C, strain sse1, stronger effect = lower value 0.99 | locus YPL240C, strain hsp82, stronger effect = lower value 0.976 | locus YPL241C, strain CIN2, stronger effect = lower value 1 | locus YPL256C, strain CLN2, stronger effect = lower value 0.943
